Assay outcomes as filed in PubChem.
TROY NFkB inh: inhibitors of TROY-dependent NF-kB signaling | Q293 LMP1-TROYcd NF-kB luciferase reporter, 4 h | inhibition, % at 10 µM | actives 0.98% (n = 360,000) | AID 1347056;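 active = compounds whose plate-normalised and pattern-corrected inhibition of the luciferase reporter signal at the single screening dose is 50% or more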
HSF-1 act: increases HSF-1 driven luciferase reporter signal | NIH3T3-HGL HSF-1 luciferase reporter, MG132, 8 h; 100% = twice DMSO control signal | activation, % at 9 µM | AID 504408 | actives 1.7% (n = 300,000);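 active = mean replicate activation of at least 50% with a set share of replicates each reaching 50%; inconclusive = only one of those two conditions met; inactive = mean below 50% and too few replicates reaching it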;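 also: 0% = median of the neutral control wells and 100% = twice that signal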
TWEAK Fn14 block: TWEAK-Fn14 signaling inhibition | TWEAK-stimulated Fn14 reporter cells, luciferase luminescence, 8 h | inhibition, % at 10 µM | actives 2% (n = 360,000) | AID 1159606; in the data active = inhibition above about 50%
HSF1 inh: HSF1 inhibition | NIH3T3-HGL HSE-luciferase, MG132-induced, luminescence 8 h; hits give low values | activity change, negative = inhibition, % at 7.5 µM (by protocol) | actives 0.77% (n = 300,000) | AID 2098;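 active = more than half of replicate wells show activity change below -50%, luminescence cut by over half; inconclusive = some wells, but at most half, below -50%; inactive = no replicate well below -50%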;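 also: luciferase reports HSF-1 transcriptional activity via heat shock element; 0% = median of DMSO wells and -100% = zero luminescence signal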
HSP90 inh: inhibitors of HSP90 luciferase refolding in rabbit reticulocyte lysate; luciferase refolding luminescence, 3 h; inhibition, % at 5.6 µM; actives 0.91% (n = 290,000);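 active = inhibition above the screen-wide mean plus 3 SD, computed separately per campaign, cut at about 16% in these data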;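 also: 0% = DMSO wells and 100% = 60 µM geldanamycin wells; inhibitors lower the luminescence because luciferase stays unfolded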
LMP1 NFkB inh: reduces LMP1-driven NF-kappaB luciferase signal | AID 504558 | inhibition, % at 12.5 µM | actives 0.69% (n = 350,000) | LMP1-induced NF-kappaB luciferase reporter cells, luminescence; in the data active = inhibition above about 41%; inconclusive = no clear call, values can overlap the other calls;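 also: 0% = neutral control wells and 100% = reference inhibitor control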
* = called active by the depositor. Sampled rows, rich in hits. Any-hit rate of the full collection: about 4.7%.

What do the screens show for `COc1cccc(CNc2ccc(S(N)(=O)=O)cc2)c1OC`?
TROY NFkB inh: 1; HSF-1 act: -67; TWEAK Fn14 block: 21; HSF1 inh: -57*; HSP90 inh: 3; LMP1 NFkB inh: -1

What do the screens show for `O=C(CSc1ccc(-c2ccc(Cl)cc2)nn1)Nc1ccc2c(c1)OCCO2`?
TROY NFkB inh: 62*; HSF-1 act: 26; TWEAK Fn14 block: 29; HSF1 inh: -1; HSP90 inh: -3; LMP1 NFkB inh: -7

What do the screens show for `O=c1cc(-c2ccccc2)oc2ccc3ccccc3c12`?
TROY NFkB inh: 75*; TWEAK Fn14 block: 93*; LMP1 NFkB inh: 68*

How did COc1ccc(C2=NN(C(=O)CSC3=NN4CCCC(=O)N=C4S3)C(c3cccc(OC)c3OC)C2)cc1 (stereo not given) do in these assays?
TROY NFkB inh: 16; HSF-1 act: 2; TWEAK Fn14 block: 11; HSF1 inh: 7; HSP90 inh: 2; LMP1 NFkB inh: 77*

What do the screens show for `OCCCCCN=c1cc(-c2ccccc2)oc2ccc(Cl)cc12`?
TROY NFkB inh: -92; HSF-1 act: 98*; TWEAK Fn14 block: -89; HSF1 inh: 69; HSP90 inh: -5; LMP1 NFkB inh: -29

Results for OC[C@H]1O[C@@H](c2nc(-c3ccc(Br)cc3)no2)C[C@@H]1O ?
TROY NFkB inh: -57; TWEAK Fn14 block: -14

What do the screens show for `O=C1c2ccccc2C(=O)C1c1ccnc2ccccc12`?
TROY NFkB inh: 42; HSF-1 act: 1; TWEAK Fn14 block: 100*; HSF1 inh: -14; HSP90 inh: 2; LMP1 NFkB inh: 13

What do the screens show for `COc1cc2nc(NC(=O)c3ccc(Cl)cc3)[nH]c(=O)c2cc1OC`?
TROY NFkB inh: 6; HSF-1 act: -8; TWEAK Fn14 block: 16; HSF1 inh: -4; HSP90 inh: 0; LMP1 NFkB inh: 3

Results for CCOC(=O)C1(C)NC(c2ccc(O)cc2)C2C(=O)N(c3ccccc3)C(=O)C21 (stereo not given) ?
TROY NFkB inh: 8; HSF-1 act: -65; TWEAK Fn14 block: 2; HSF1 inh: -54*; HSP90 inh: 0; LMP1 NFkB inh: -12

Results for Cc1ccc(SCC(=O)c2c(C)nc3ccccn23)cc1 ?
TROY NFkB inh: -8; HSF-1 act: 5; TWEAK Fn14 block: 0; HSF1 inh: 15; HSP90 inh: -2; LMP1 NFkB inh: -10

What do the screens show for `O=C1c2ccccc2C(Nc2ccc(Cl)cc2)N1CCN1CCOCC1` (stereo not given)?
TROY NFkB inh: -10; HSF-1 act: 0; TWEAK Fn14 block: 1; HSF1 inh: -2; HSP90 inh: 0; LMP1 NFkB inh: 83*

Results for COc1ccc(C(=O)Nc2ccc(-c3ccc(C)o3)cc2)cc1S(=O)(=O)N1CCOCC1 ?
TROY NFkB inh: 51*; HSF-1 act: 3; TWEAK Fn14 block: 82*; HSF1 inh: 21; HSP90 inh: -5; LMP1 NFkB inh: 15

What do the screens show for `Oc1ccc(-c2cc(-c3ccc(O)cc3)nc(-c3ccccc3)n2)cc1`?
TROY NFkB inh: 54*; HSF-1 act: -11; TWEAK Fn14 block: 44; HSF1 inh: 0; HSP90 inh: 0; LMP1 NFkB inh: -1

How did O=C1c2cccnc2C(=O)N1CO do in these assays?
TROY NFkB inh: -27; HSF-1 act: 43; TWEAK Fn14 block: -12; HSF1 inh: 14; HSP90 inh: -1; LMP1 NFkB inh: 6

What do the screens show for `CC1(C)OC2CC3C4CCC5=CC(=O)C=CC5(C)C4(F)C(O)CC3(C)C2(C(=O)CO)O1` (stereo not given)?
TROY NFkB inh: 18; TWEAK Fn14 block: 3

What do the screens show for `CC(C)CCn1cnc2c(sc3nc4c(cc32)CSC(C)(C)C4)c1=O`?
TROY NFkB inh: 67*; HSF-1 act: -32; TWEAK Fn14 block: 68*; HSF1 inh: -37; HSP90 inh: 8; LMP1 NFkB inh: -9

How did O=C(O)c1cccc(N/N=C/c2cccs2)c1 do in these assays?
TROY NFkB inh: -63; HSF-1 act: -62; TWEAK Fn14 block: 49; HSF1 inh: -58*; HSP90 inh: 52*; LMP1 NFkB inh: 57*
